We go through 16 molecules from PubChem BioAssay.

Molecules are shown by their SMILES. Where “and” joins values, the source holds several entries; their conditions need not be identical. Identical values can stand only once. Results filed as inconclusive are left out. Calls of active or inactive are those of the source.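 Rule for the calls, unless noted: active = inhibition above 50%; inactive = the rest.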

The nature of assay [1]: enhancers of SMN2 over SMN1 splicing, cell-based, SMN2/SMN1 luciferase reporters (AID 1598; call rule not given here). Conditions: SMN2 vs SMN1 luciferase splicing reporter cells, at 10 µM; SMN1 luciferase ratio: measured here: SMN1 luciferase reporter average; SMN2 luciferase ratio: measured here: SMN2 luciferase reporter average, stronger effect = higher value; SMN2/SMN1 luciferase ratio: stronger effect = higher value. (In general: Reporter assays use an easily measured gene product as a stand-in for the process of interest.)

Assay [2] is described as follows: HepG2 cytotoxicity, primary screen, cytotoxicity control for P. falciparum antimalarial project, cell-based, ATP luminescence (AID 2303).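 Note: 0% = DMSO wells and 100% = digitonin-killed cells.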 Conditions: HepG2 viability, 24-48 h, at 10 µM, stronger effect = higher value.
Assay [3] in a line: inhibitors of Cryptococcus chitosan production, flow cytometry, Cibacron Brilliant Red staining (AID 1347148; call rule not given here;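 note: compound exposure lasted three days at 37 degrees C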). Conditions: Cryptococcus neoformans chitosan, stronger effect = lower value; at 99.1 µM unless noted. (A flow cytometer gives signals particle by particle.)
Assay [4] can be described thus: protection against mutant huntingtin cytotoxicity, PC12 cells, LDH release (AID 1610). Conditions: PC12 mutant huntingtin toxicity, final LDH at 4 uM, stronger effect = lower value.
Assay [5] can be described thus: protection of motor neurons from glutamate death, cell-based, TUNEL DNA degradation staining, MNGlu (AID 1594; call rule not given here). The conditions noted are these: glutamate-induced death, at 1 µM, stronger effect = higher value.

On to `NC12CC3CC(CC(C3)C1)C2`, for which, in assay [1], the SMN1 luciferase ratio was determined as 0.84, the SMN2/SMN1 luciferase ratio was 1.22 (active) and the SMN2 luciferase ratio is 1.01. Further, in assay [2], the inhibition was 31% (inactive). Further, the fold fluorescence in assay [3] is 3.81 [at 330.6 µM] (inactive).
Turning to `O=C1CCC(N2C(=O)c3ccccc3C2=O)C(=O)N1` (stereo not given), in assay [3], the fold fluorescence is 3.34 [at 193.6 µM] (inactive).
For `CCN(CC)CCCC(C)Nc1ccnc2cc(Cl)ccc12` (stereo not given), the inhibition in assay [2] is 12% (inactive).
The same measure, in the same setting: for `c1ccc([C@H]2CN3CCSC3=N2)cc1` the value was 11% (inactive).
Regarding `Clc1cccc(Cl)c1NC1=NCCN1`, in assay [3], the fold fluorescence is 4.6 [at 217.3 µM] (inactive).
Consider `Oc1ccc(/C=C/c2cc(O)cc(O)c2)cc1`, for which, in assay [3], the fold fluorescence is 7.05 [at 219.1 µM] (inactive).
For `CC[C@H]1CN2CCc3cc(OC)c(OC)cc3[C@@H]2C[C@@H]1C[C@H]1NCCc2cc(OC)c(OC)cc21`, the inhibition in assay [2] was 43% (inactive).
With `CC[C@H](C)C(=O)O[C@H]1C[C@@H](C)C=C2C=C[C@H](C)[C@H](CC[C@@H]3C[C@@H](O)CC(=O)O3)[C@H]21`, the fold fluorescence in assay [3] was 4.35 [at 123.6 µM] (inactive).
Consider `c1ccc(CC2=NCCN2)cc1`, for which the inhibition in assay [2] is 3% (inactive).
On the same count and under the same terms, the value for `CCN(CCO)CCCC(C)Nc1ccnc2cc(Cl)ccc12` (stereo not given) was 3% (inactive).
`CCCCCN=C(N)N/N=C/c1c[nH]c2ccc(OC)cc12`: in assay [2], the inhibition was 16% (inactive).
Take `CN1C(C(=O)Nc2ccccn2)=C(O)c2ccccc2S1(=O)=O`: in assay [3], the fold fluorescence was 4.04 [at 150.9 µM] (inactive).
With `CC(C)C(=O)Nc1ccc([N+](=O)[O-])c(C(F)(F)F)c1`, in assay [4], the normalised LDH release stood at 0.739.
For the molecule `COC1=CC(=O)C[C@@H](C)[C@]12Oc1c(Cl)c(OC)cc(OC)c1C2=O`, the protection in assay [5] is 17% (active).
On to `CCc1nc(N)nc(N)c1-c1ccc(Cl)cc1`, for which the inhibition in assay [2] is 66% (active) and 71% (active).
As for `CN(C)CCOC(c1ccc(Cl)cc1)c1ccccn1` (stereo not given), the normalised LDH release in assay [4] came to 0.839.

What is called inhibition is the share of the control response that was lost under treatment.
